# Laboratory results reported in ChEMBL document CHEMBL1961873, “Compounds: GSK PKIS; Assays: Nanosyn kinase panel” (2012).
# Experiments:
# [1] = target: T1, Ephrin type-B receptor 2 (Homo sapiens) (UniProt P29323); conditions: at 1 µM
# T1 sequence (whole entry): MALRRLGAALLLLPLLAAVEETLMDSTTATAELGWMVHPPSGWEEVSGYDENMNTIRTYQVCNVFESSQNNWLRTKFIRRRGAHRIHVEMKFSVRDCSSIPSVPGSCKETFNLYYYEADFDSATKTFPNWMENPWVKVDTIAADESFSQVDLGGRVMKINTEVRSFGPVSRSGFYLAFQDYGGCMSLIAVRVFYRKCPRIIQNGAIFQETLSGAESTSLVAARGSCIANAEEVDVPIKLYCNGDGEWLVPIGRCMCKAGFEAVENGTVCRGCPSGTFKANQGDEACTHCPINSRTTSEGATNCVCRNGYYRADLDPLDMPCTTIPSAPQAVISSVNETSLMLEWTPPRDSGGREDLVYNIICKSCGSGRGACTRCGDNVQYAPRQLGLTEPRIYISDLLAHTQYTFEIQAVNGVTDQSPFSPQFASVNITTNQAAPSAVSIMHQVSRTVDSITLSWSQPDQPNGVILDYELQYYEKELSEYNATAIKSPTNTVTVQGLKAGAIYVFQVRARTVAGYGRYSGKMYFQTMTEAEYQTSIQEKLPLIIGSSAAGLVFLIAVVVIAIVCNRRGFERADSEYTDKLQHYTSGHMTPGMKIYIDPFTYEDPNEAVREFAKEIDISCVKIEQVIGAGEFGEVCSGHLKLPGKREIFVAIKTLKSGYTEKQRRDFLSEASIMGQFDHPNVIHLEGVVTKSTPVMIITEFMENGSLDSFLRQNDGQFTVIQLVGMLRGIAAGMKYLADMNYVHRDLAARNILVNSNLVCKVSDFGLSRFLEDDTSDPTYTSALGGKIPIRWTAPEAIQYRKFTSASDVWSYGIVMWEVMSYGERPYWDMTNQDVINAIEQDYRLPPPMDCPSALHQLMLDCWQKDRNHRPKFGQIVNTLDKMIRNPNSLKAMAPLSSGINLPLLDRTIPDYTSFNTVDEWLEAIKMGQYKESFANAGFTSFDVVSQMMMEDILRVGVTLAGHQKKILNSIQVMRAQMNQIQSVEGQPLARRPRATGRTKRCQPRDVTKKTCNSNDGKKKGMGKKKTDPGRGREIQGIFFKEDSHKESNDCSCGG
# [2] = target: T2, Ephrin type-B receptor 3 (Homo sapiens) (UniProt P54753); conditions: at 0.1 µM
# T2 sequence (whole entry): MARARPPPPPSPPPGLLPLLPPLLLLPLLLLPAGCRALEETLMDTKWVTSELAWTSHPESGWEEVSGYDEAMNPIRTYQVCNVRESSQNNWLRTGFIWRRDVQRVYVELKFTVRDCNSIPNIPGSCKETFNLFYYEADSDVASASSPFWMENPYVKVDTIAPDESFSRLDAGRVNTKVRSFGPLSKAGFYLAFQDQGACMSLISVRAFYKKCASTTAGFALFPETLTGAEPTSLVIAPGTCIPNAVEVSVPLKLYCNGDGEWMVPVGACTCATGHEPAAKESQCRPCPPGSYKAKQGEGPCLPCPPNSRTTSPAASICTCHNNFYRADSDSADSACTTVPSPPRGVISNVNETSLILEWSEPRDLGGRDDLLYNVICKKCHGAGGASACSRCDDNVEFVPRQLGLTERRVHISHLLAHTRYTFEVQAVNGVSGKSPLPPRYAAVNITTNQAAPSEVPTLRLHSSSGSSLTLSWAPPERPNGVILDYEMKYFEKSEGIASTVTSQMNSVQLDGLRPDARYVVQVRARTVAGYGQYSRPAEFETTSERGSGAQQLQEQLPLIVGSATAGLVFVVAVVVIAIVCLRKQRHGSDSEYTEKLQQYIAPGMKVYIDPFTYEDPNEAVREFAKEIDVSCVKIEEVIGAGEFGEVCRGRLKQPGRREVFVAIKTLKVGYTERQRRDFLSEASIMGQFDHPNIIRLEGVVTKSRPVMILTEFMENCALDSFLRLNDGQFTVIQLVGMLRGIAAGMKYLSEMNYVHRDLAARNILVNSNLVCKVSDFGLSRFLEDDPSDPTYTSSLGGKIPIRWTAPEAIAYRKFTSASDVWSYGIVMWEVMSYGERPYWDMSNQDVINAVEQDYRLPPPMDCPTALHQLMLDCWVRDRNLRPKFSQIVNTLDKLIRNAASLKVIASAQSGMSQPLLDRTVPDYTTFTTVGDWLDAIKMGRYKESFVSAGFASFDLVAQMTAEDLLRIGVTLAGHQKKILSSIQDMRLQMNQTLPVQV
# [3] = target: T2, Ephrin type-B receptor 3 (Homo sapiens); conditions: at 1 µM
# [4] = target: T3, Ephrin type-B receptor 4 (Homo sapiens) (UniProt P54760); conditions: at 0.1 µM
# T3 sequence (whole entry): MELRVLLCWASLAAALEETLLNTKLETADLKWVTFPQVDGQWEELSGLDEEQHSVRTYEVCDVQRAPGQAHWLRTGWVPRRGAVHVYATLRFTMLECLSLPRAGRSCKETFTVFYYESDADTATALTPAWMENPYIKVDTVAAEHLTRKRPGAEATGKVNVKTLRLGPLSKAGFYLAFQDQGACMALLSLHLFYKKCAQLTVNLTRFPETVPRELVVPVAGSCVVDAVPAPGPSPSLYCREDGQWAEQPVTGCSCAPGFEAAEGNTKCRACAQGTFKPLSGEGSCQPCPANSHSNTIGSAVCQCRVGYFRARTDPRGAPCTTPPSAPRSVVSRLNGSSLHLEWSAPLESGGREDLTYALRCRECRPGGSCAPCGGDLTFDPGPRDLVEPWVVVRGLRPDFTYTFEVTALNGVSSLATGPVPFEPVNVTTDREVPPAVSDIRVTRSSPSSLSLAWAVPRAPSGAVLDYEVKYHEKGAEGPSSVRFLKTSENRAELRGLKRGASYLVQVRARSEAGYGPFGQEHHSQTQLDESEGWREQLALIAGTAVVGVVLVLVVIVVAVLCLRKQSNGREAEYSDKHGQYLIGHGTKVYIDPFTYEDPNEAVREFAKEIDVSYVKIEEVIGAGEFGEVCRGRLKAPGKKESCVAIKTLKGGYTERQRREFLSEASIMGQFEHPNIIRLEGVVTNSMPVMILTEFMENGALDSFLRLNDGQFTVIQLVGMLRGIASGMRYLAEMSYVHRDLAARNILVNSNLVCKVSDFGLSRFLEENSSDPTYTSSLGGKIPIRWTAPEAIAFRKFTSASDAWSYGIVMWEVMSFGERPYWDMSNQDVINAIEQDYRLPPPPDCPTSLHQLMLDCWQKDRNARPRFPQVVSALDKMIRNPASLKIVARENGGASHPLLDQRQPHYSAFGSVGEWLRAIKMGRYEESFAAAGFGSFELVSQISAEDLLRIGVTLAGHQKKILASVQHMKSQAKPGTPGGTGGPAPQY
# [5] = target: T3, Ephrin type-B receptor 4 (Homo sapiens); conditions: at 1 µM
# [6] = target: Receptor tyrosine-protein kinase erbB-2 (Homo sapiens) (UniProt P04626); conditions: at 0.1 µM
# [7] = target: Receptor tyrosine-protein kinase erbB-2 (Homo sapiens) (UniProt P04626); conditions: at 1 µM
# [8] = target: Receptor tyrosine-protein kinase erbB-4 (Homo sapiens) (UniProt Q15303); conditions: at 0.1 µM
# Chain of Receptor tyrosine-protein kinase erbB-4 (Homo sapiens) (Q15303 whole entry): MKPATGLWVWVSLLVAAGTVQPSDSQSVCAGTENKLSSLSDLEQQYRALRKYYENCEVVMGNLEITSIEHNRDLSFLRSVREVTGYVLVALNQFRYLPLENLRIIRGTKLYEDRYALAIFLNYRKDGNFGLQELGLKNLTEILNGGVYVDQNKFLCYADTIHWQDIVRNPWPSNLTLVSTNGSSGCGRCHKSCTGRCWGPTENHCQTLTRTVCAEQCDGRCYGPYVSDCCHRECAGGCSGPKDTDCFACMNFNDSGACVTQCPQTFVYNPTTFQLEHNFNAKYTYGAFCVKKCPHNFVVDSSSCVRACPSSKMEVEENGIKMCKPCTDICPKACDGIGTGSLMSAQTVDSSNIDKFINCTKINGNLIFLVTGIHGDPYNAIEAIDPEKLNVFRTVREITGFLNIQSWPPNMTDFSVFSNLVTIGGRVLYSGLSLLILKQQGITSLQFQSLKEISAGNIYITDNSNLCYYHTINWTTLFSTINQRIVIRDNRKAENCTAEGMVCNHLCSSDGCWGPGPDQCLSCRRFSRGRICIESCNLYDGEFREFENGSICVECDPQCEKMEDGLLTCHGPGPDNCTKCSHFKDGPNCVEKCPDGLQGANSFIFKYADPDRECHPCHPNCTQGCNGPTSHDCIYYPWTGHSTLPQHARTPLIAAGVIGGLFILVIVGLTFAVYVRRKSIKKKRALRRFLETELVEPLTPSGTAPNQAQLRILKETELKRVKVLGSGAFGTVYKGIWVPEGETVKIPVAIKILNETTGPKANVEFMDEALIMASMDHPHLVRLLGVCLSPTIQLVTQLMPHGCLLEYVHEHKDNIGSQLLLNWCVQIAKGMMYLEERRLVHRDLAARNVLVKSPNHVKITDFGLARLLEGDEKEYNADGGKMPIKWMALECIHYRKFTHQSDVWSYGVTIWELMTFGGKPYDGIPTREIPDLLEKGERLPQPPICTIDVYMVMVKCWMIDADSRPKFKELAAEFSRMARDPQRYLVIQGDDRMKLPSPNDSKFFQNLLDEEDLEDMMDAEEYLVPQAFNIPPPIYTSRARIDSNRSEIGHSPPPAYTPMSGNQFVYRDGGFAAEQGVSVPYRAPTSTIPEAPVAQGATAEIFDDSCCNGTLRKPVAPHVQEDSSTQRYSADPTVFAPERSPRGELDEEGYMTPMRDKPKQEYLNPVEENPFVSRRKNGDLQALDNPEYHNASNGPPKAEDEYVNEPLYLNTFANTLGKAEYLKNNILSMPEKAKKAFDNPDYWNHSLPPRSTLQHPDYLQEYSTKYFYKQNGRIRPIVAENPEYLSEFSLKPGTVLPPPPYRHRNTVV
# [9] = target: Receptor tyrosine-protein kinase erbB-4 (Homo sapiens) (UniProt Q15303); conditions: at 1 µM
# [10] = target: Tyrosine-protein kinase Fer (Homo sapiens) (UniProt P16591); conditions: at 0.1 µM
# Chain of Tyrosine-protein kinase Fer (Homo sapiens) (P16591 whole entry, looked up): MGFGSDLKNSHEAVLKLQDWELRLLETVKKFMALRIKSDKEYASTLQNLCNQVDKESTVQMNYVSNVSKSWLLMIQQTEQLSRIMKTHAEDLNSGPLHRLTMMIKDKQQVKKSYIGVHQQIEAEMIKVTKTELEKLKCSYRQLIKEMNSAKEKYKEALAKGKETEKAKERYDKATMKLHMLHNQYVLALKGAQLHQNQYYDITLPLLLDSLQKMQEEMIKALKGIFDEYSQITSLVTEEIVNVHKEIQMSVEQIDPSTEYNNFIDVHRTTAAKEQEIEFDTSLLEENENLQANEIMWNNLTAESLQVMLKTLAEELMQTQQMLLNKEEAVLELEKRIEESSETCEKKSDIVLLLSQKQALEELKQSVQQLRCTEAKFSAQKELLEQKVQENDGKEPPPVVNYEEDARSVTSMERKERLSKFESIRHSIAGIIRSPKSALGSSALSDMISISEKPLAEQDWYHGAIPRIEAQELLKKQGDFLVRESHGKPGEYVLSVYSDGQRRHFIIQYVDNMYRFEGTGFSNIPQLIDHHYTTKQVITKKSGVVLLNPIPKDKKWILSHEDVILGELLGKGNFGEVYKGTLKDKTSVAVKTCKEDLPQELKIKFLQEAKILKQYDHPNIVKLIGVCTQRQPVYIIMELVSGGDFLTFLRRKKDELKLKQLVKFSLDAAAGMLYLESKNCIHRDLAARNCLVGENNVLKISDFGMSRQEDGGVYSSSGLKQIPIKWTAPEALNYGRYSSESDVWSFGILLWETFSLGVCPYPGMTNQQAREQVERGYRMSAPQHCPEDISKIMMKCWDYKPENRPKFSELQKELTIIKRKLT
# [11] = target: Tyrosine-protein kinase Fer (Homo sapiens) (UniProt P16591); conditions: at 1 µM
# [12] = target: Tyrosine-protein kinase Fes/Fps (Homo sapiens) (UniProt P07332); conditions: at 0.1 µM
# Chain of Tyrosine-protein kinase Fes/Fps (Homo sapiens) (P07332 whole entry): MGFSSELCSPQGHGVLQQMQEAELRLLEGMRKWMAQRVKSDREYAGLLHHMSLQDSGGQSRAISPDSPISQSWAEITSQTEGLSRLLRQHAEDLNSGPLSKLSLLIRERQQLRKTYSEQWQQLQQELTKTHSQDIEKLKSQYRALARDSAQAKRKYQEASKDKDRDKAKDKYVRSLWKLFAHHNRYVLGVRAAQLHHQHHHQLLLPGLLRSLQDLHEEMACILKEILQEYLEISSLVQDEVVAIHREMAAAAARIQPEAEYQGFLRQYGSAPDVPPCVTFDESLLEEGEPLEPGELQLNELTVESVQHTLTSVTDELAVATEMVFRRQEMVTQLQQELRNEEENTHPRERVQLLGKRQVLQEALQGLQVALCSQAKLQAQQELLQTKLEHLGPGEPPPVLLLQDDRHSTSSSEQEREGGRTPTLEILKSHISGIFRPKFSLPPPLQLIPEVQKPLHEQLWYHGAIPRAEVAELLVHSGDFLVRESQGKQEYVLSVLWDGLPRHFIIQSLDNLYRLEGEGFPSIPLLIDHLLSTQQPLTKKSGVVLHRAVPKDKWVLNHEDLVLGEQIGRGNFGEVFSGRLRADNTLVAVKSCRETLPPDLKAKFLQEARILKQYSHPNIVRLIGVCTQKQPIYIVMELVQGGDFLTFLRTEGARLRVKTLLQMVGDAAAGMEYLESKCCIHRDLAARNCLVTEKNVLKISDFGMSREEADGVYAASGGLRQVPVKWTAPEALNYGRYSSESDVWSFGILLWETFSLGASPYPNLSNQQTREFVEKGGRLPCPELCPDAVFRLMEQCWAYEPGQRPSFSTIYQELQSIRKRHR
# [13] = target: Tyrosine-protein kinase Fes/Fps (Homo sapiens) (UniProt P07332); conditions: at 1 µM
# [14] = target: Fibroblast growth factor receptor 1 (Homo sapiens) (UniProt P11362); conditions: at 0.1 µM
# [15] = target: Fibroblast growth factor receptor 1 (Homo sapiens) (UniProt P11362); conditions: at 1 µM
# [16] = target: Fibroblast growth factor receptor 2 (Homo sapiens) (UniProt P21802); conditions: at 0.1 µM
# Chain of Fibroblast growth factor receptor 2 (Homo sapiens) (P21802 22-821 limits assumed): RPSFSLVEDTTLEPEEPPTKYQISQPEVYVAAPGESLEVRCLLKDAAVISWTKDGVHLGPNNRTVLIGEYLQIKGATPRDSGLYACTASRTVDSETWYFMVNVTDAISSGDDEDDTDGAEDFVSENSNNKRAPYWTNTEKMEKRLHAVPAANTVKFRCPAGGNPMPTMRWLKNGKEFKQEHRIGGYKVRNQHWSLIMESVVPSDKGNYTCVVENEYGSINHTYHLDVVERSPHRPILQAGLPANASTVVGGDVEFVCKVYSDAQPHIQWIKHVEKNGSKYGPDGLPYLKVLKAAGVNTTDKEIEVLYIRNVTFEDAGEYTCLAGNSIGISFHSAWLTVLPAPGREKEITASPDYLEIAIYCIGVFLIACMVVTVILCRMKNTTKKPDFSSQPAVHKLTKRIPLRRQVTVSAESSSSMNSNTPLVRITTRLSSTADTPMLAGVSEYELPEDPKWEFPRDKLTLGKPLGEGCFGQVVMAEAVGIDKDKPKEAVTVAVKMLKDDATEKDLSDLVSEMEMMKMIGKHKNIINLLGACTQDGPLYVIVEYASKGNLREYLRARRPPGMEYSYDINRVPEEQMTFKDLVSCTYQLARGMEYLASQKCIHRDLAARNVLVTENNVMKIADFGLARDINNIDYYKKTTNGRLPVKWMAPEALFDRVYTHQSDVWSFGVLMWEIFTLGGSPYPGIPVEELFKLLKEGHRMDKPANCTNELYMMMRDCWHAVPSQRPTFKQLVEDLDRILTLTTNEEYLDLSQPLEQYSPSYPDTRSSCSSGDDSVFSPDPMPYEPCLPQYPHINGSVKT
# [17] = target: Fibroblast growth factor receptor 2 (Homo sapiens) (UniProt P21802); conditions: at 1 µM
# [18] = target: Fibroblast growth factor receptor 3 (Homo sapiens) (UniProt P22607); conditions: at 0.1 µM
# [19] = target: Fibroblast growth factor receptor 3 (Homo sapiens) (UniProt P22607); conditions: at 1 µM
# [20] = target: Fibroblast growth factor receptor 4 (Homo sapiens) (UniProt P22455); conditions: at 0.1 µM;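 also: values are mean percent inhibition of FGFR4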
# Chain of Fibroblast growth factor receptor 4 (Homo sapiens) (P22455 22-802 limits assumed): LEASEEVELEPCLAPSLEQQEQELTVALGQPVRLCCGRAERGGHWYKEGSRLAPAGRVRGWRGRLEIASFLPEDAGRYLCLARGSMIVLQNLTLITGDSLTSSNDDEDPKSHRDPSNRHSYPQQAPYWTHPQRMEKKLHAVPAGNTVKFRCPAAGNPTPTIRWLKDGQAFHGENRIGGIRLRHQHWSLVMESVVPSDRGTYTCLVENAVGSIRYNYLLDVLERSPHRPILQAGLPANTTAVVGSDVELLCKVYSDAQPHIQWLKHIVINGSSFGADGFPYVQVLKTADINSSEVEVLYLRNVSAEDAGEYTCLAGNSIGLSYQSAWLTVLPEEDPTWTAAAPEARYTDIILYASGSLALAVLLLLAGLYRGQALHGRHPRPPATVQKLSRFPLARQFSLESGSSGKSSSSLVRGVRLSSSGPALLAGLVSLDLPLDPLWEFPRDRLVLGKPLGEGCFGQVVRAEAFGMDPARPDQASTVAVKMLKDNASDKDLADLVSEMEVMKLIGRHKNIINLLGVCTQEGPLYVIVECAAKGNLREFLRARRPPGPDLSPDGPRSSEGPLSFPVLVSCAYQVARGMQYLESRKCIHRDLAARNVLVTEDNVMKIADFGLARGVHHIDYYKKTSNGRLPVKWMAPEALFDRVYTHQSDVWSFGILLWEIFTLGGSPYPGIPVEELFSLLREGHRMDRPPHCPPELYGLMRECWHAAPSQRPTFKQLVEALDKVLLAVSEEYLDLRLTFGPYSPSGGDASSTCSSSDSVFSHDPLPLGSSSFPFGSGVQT
SMILES,inhibition [1] [%],inhibition [2] [%],inhibition [3] [%],inhibition [4] [%],inhibition [5] [%],inhibition [6] [%],inhibition [7] [%],inhibition [8] [%],inhibition [9] [%],inhibition [10] [%],inhibition [11] [%],inhibition [12] [%],inhibition [13] [%],inhibition [14] [%],inhibition [15] [%],inhibition [16] [%],inhibition [17] [%],inhibition [18] [%],inhibition [19] [%],inhibition [20] [%]
Cc1nnc(-c2ccc(C)c(-c3ccc(C(=O)Nc4cccc(C#N)c4)cc3)c2)o1,8.63,4.01,4.32,1.3,1.73,2.71,2.09,11,16.2,2,1.72,0.91,2.11,-1.37,1.5,1.7,4.97,2.6,3.98,2.08
CCn1c(-c2nonc2N)nc2c(N3CCCC3)nccc21,-2.7,-2.28,-3.63,-1.4,-1.17,-5.46,-0.23,-3.28,-2.19,2.26,2.34,-2.72,-3.78,-3.71,-1.9,-4,-1.03,0.34,-0.31,3.05
COc1cc(C=NNc2ncnc3c2cnn3-c2ccccc2)ccc1O,18.2,3.59,-2.55,2.58,9.64,1.75,-2.49,3.71,6.51,-3.39,4.88,2.59,4.03,1.01,3.72,3,9.48,2.91,7.58,4.25
COc1ccc2cc(-c3c(-c4ccncc4)nc(-c4ccc([S+](C)[O-])cc4)n3C)ccc2c1 (stereo not given),6.51,5.38,4.12,2.71,6.99,2.07,-0.38,12.1,23.1,1.4,3.19,2.73,3,0.66,17,3.38,5.85,4.62,5.2,0.03
CNC(=O)c1cncc(/C=C/c2c(Cl)cccc2Cl)c1,29.2,-2.12,2.92,2.4,74.1,3.2,3.13,-0.22,8.83,0.6,5.39,2.89,4.62,1.94,-1.56,3.82,7.15,5.62,1.39,1.14
O=C1NC(=O)C(c2ccccc2Cl)=C1Nc1cccc(O)c1,7.6,4.32,1.16,1.29,3.19,0.64,-0.2,8.95,8.95,4.57,2.82,1.81,2.5,4.34,7.05,3.39,-3.75,2.9,2.97,1.92
COC(=O)Nc1nc2cc(Oc3ccc(NC(=O)Nc4cccc(C(=O)O)c4)cc3)ccc2[nH]1,3.77,-0.56,-3.97,-2.57,-4.05,-0.03,3.5,2.52,0.22,-1.22,2.49,-0.49,0.5,-4.37,-2.27,-3.37,5.77,-1.47,11.9,-6.8
Nc1nc(-c2ccccn2)c(-c2ccc3ncccc3n2)s1,3.51,2.99,3.23,2.74,0.44,1.34,4.11,7.11,8.52,0.93,6.59,2.12,3.07,7,5.84,3.92,7.02,5.15,4.97,-1.61
CCCN1CCC=C(c2ccc(Nc3nc(Nc4ccccc4C(N)=O)c4cc[nH]c4n3)c(C)c2)C1,8.88,1.76,2.4,2.74,3.5,2.98,3.15,7.5,27.7,12.8,68.7,16.5,57.3,1.72,7.09,6.37,7.35,6.92,6.81,3.01
COc1ccc(-c2nn3ncccc3c2-c2ccnc(Nc3ccc(Cl)c(C(F)(F)F)c3)n2)cc1,10,3.56,4.88,3.3,-0.34,3.66,7.66,16,51.5,1.3,3.06,0.66,1.82,1.96,-2.37,1.72,2.97,2.57,4.12,0.28
Fc1cccc(COc2ccc(Nc3ncnc4sc(-c5cccs5)cc34)cc2Cl)c1,2.33,0.38,2.19,1.37,1.29,1.07,3.46,5.25,31.8,5.4,9.05,0.45,0.01,4.36,5.02,2.92,3.32,0.4,6.81,0.35
NC(=O)c1cccc(Nc2nccc(Nc3cccc4[nH]ncc34)n2)c1,77.8,-3.41,4.33,22.2,72.1,-4.62,2.08,-6.41,-1.88,3.13,21.9,-2.33,10.9,-5.24,9.11,-1.94,13.1,-3.38,4.68,1.28
[O-][S+]1CCN(Cc2ccc(-c3ccc4ncnc(Nc5ccc(OCc6ccccc6)c(F)c5)c4c3)o2)CC1,-0.23,3.15,1.61,0.35,2.22,20.4,75.1,68.7,88.7,3.77,6.08,1.91,3.4,2.71,-2.34,1.34,3.9,3.41,2.82,0.38
